Source: PubChem BioAssay (NCATS)
Records with an inconclusive call do not appear. Activity calls are given as the source filed them. Calls come from the whole dose curve; as a rule, active = well fitted inhibition curve with a large enough effect; inconclusive = small, poorly fitted or top-dose-only effect; inactive = no such curve, though single readings can be large or run the other way.

Assay: Primary qHTS for small molecule stabilizers of the endoplasmic reticulum resident proteome: Secreted ER Calcium Modulated Protein (SERCaMP) assay (AID 1508630)
Conditions: SH-SY5Y GLuc-SERCaMP (Gaussia luciferase released on ER calcium loss) secretion, thapsigargin, luminescence; series mostly up to 38.4 µM
Text: Assay Provider: Brandon K. Harvey Ph.D.
National Institute on Drug Abuse, National Institutes of Health, Baltimore, MD
Endoplasmic reticulum (ER) dysregulation is associated with human pathologies including neurodegenerative, cardiovascular, muscular, and diabetic conditions. Maintenance of ER calcium is critical for functions of the ER and its depletion can lead to loss of ER resident proteins, in a process termed exodosis. Therapeutic compounds capable of attenuating the redistribution of ER proteins under pathological conditions may slow or stop disease progression. To identify such compounds, we performed a quantitative high-throughput screen (qHTS) using the SERCaMP assay, which monitors secretion of ER resident proteins triggered by calcium depletion.
SERCaMP was initially developed as a reporter of ER calcium homeostasis using a Gaussia luciferase with a modified signal peptide and carboxy-terminus (GLuc-SERCaMP), modifications that confer secretion of the reporter in response to ER calcium depletion (Henderson et al., 2014). The assay was used to screen 9,501 compounds, including a collection of drugs approved by the FDA (US), EMA (EU), NHI (Japan), and HC (Canada) regulatory agencies (Huang et al., 2011). Since the SERCaMP reporter reflects the exodosis phenomenon (Trychta et al., 2018a), compounds identified in the screen have the potential to prevent exodosis by different mechanisms such as stabilizing ER calcium or augmenting ERS retrieval.
1. Henderson, M.J., Wires, E.S., Trychta, K.A., Richie, C.T., and Harvey, B.K. (2014). SERCaMP: a carboxy-terminal protein modification that enables monitoring of ER calcium homeostasis. Mol Biol Cell 25, 2828-2839.
2. Huang, R., Southall, N., Wang, Y., Yasgar, A., Shinn, P., Jadhav, A., Nguyen, D.T., and Austin, C.P. (2011). The NCGC pharmaceutical collection: a comprehensive resource of clinically approved drugs enabling repurposing and chemical genomics. Sci Transl Med 3, 80ps16.
3. Trychta, K.A., Back, S., Henderson, M.J., and Harvey, B.K. (2018a). KDEL Receptors Are Differentially Regulated to Maintain the ER Proteome under Calcium Deficiency. Cell Rep 25, 1829-1840 e1826.
SEQUENCE No. (1, 2, 3, etc.); […] (e.g., Cells, Incubation, Reagent, etc.); VALUE and DESCRIPTION.
1; Reagent; 5 uL; 1000 SH-SY5Y cells per wells
3; Compound; 23 nL; Control inhibitor / compound library
5; Reagent; 100 nM; Thapsigargin
7; Reagent; 1 uL; 0.5x coelenterazine
8; Detection; Luminescence; ViewLux imaging system
NOTES (numbers refer to sequence above)
1; SH-SY5Y human neuroblastoma cells stably expressing GLuc-SERCaMP (SH-SY5Y-GLuc-ASARTDL) cells were seeded in 1,536 well white tissue culture treated plates (Corning, Cat# 7464) in DMEM-high glucose-sodium pyruvate (ThermoFisher Scientific, Cat #10569) supplemented with 10% bovine growth serum (Hyclone), 10 U/ml penicillin (Gibco), 10 ug/ml streptomycin (Gibco), and 20 mM HEPES.
2; Assay plates were incubated for 5 hour at 37C in a humidified incubator containing 5% CO2.
3; qHTS libraries (23 nl, final concentrations of 1.53 uM, 7.67 uM, 38.3 uM) or controls (neutral control: DMSO, positive control: dantrolene) were added using a Kalypsis pin-tool Robotic System equipped with 1536 pinheads.
4; Cells were then incubated for 16 hours at 37C, 5% CO2.
5; Thapsigargin was added at 100 nM to deplete ER calcium stores.
6; Cells were incubated for 4 hour (37 °C, 5% CO2)
7; Gaussia luciferase in the medium was measured by adding 1 ul of 0.5x coelenterazine (final concentration 0.07x) prepared in Gaussia Luciferase Glow Assay Buffer (Pierce), without addition of the Cell Lysis Buffer Reagent.
8; Luminescence was measured using a ViewLux […] CCD imaging system (Perkin Elmer) equipped with clear filters. […] The same controls were also used for the calculation of the Z' factor, a measure of assay quality control, as previously described (Zhang et al., 1999). […]

outcome, inactive:
O=C(c1cnccn1)N1CCC2(CC1)CN(c1ncccn1)C2, CS(=O)(=O)N1CCC2(CC1)CN(c1ccc(-c3ccccc3)cc1)C2, COc1ccc(CNc2ncnc3ccc(-c4ccc5c(c4)OCO5)cc23)c(OC)c1, COc1ccc(CNc2ncncc2-c2ccc(N(C)C)cc2)c(OC)c1, N#Cc1ccc(CN2CCC3(CCNCC3)CC2)cc1, Cn1cccc1C(=O)N1CCC2(CCCN(C(=O)Nc3cccc(F)c3)C2)CC1, COc1ccc(CNc2ncncc2-c2c(C)noc2C)c(OC)c1, Cn1c(=O)c(-c2ccc(F)cc2)nc2cncnc21, COc1ccccc1CN1CCCC2(CCN(C(=O)c3cccn3C)CC2)C1, Cc1cnc(CNc2ccnc(-c3ccoc3)n2)cn1, COc1ccc(C(=O)N2CCC3(CCCN(C(=O)NC(C)C)C3)CC2)cc1, Cc1noc(C)c1-c1ccc2ncnc(NCc3ccccc3)c2c1, COc1ccccc1CN1CC[C@@]2(CCCN(C(=O)c3ccncc3)C2)C1, COc1ccc(-c2nc3cnc(OC)nc3n(CCC#N)c2=O)cc1, Cc1cnc(CNc2ncncc2-c2ccccc2Cl)cn1, N#Cc1ccc(CN2CC3(CCN(C(=O)c4ccco4)CC3)C2)cc1, COc1ccccc1-c1cc(NCc2cccs2)ncn1, COc1ccc(NC(=O)N2CCCC3(CCN(C(=O)c4ccc(OC)cc4)CC3)C2)cc1, COc1ccccc1CNc1cc(-c2ccccc2Cl)ncn1, N#Cc1cccc(-c2cc(NCc3cccnc3)ncn2)c1, CNc1nc(-c2ccccc2C(F)(F)F)nc2ccccc12, COc1ccc(-n2c(=O)c(C)nc3cncnc32)cc1, COc1ccc(C(=O)N2CCC3(CCCN(c4cccc(-c5ccccc5)c4)C3)CC2)cc1, CS(=O)(=O)N1CCC[C@@]2(CCN(c3ncccn3)C2)C1, O=C(c1cccc(F)c1)N1CCC[C@@]2(CCN(Cc3ccncc3)C2)C1, O=C(Oc1ccccc1)N1CCC2(CCCN(c3cccc(-c4ccccc4)c3)C2)CC1, CN1CCN(c2ncc3nc(-c4ccc(Cl)cc4)c(=O)n(C)c3n2)CC1, Cc1nc2cnc(N3CCNCC3)nc2n(C2CC2)c1=O, CN(C)C(=O)c1ccc(-c2nc(-n3ccnc3)c3ccccc3n2)cc1, O=c1c(-c2cc(F)cc(F)c2)nc2cncnc2n1Cc1ccccc1Cl, COC(=O)N1CCC[C@@]2(CCN(C(=O)Nc3ccc(OC)cc3)C2)C1, c1ccc(C(c2ccccc2)N2CCC3(CCNCC3)CC2)cc1, COC(=O)N1CCC2(CC1)CN(c1ccncc1)C2, CN(C)C(=O)c1ccc(-c2ccc3ncnc(N4CCNCC4)c3c2)cc1, CN(C)Cc1ccccc1-c1nccc(NCc2cccs2)n1, CCNc1ncc2nc(-c3ccc(OC)cc3)c(=O)n(Cc3ccc(F)cc3)c2n1, Cn1cccc1C(=O)N1CCC2(CC1)CCN(c1ncccn1)CC2, CC(C)CN1CC2(CCN(C(=O)c3cnccn3)CC2)C1, N#Cc1cccc(NC(=O)N2CC[C@@]3(CCCN(C(=O)c4cccc(F)c4)C3)C2)c1, COc1ccccc1-c1nc(NCCN2CCOCC2)c2ccccc2n1
